Source: PubChem BioAssay AID489036 (National Center for Advancing Translational Sciences (NCATS), 2010)
Inconclusive results are not listed. Entries that show only a call come without a potency. Activity calls are given as the source filed them. The call rests on the fitted dose curve; in most records, active means well fitted inhibition curve with a large enough effect; inconclusive means small, poorly fitted or top-dose-only effect, or effect the other way; inactive means flat fitted curve, though single readings scatter.

Test: VP16 selectivity assay for inhibitors of ROR gamma transcriptional activity
Conditions: Drosophila Schneider Gal4-VP16 UAS-luciferase reporter, 20 h; series mostly up to 92.2 µM
In short: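 Luciferase luminescence read after 20 hr induction with 700 uM (final) copper sulfate at ambient temperature, following 1 hr compound pretreatment. Counter-screen uses Schneider cells carrying metallothionein-driven Gal4 DBD–VP16 and a UAS-Photinus luciferase reporter.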

Compound	Potency
CCC(=O)C1CCCN(C(=O)CC(c2ccc3c(c2)OCO3)c2c(O)cc(OC)cc2OC)C1 (configuration not stated)	inactive
COc1cc(O)c(C(CC(=O)N2CCCC(C#N)C2)c2ccc3c(c2)OCO3)c(OC)c1 (configuration not stated)	inactive
O=C(/C=C/c1ccc(S(=O)(=O)N2CCOCC2)cc1)NC(=S)Nc1ccc(N2CCOCC2)cc1	20.4 µM (active)
COc1cc(O)c(C(CC(=O)N2CCCC(COc3ccc(F)cc3)C2)c2ccc3c(c2)OCO3)c(OC)c1 (configuration not stated)	inactive
COc1cc(O)c(C(CC(=O)N2CCCCC2)c2ccc3c(c2)OCO3)c(OC)c1 (configuration not stated)	inactive
COc1ccc(-c2c[n+]3c(n2-c2ccc(C)cc2)CCCCC3)cc1	5.12 µM (active)
COc1cc(O)c(C(CC(=O)N2CC(C)NC(C)C2)c2ccc3c(c2)OCO3)c(OC)c1 (configuration not stated)	inactive
Cc1ccc(OCCCC(=O)Nc2nc3ccccc3[nH]2)cc1	18.2 µM (active)
Cc1nn(-c2cc(C)c3ccccc3n2)c2c1C1C(C2)C1(C)C (configuration not stated)	22.9 µM (active)
COc1cc(O)c(C(CC(=O)N2CCCC(C)C2)c2ccc(OC)c(OC)c2)c(OC)c1 (configuration not stated)	inactive
COc1cc(O)c(C(CC(=O)N2CCC(c3ccccc3)CC2)c2ccc(C)cc2)c(OC)c1 (configuration not stated)	inactive
C=C1Nc2c(-c3ccc(F)cc3)cnn2C(N)=C1c1ccccc1	0.288 µM (active)
CC(C)(C)OC(=O)N1CCC[C@H]1C(=O)N1CCC(C(=O)N[C@H](Cc2ccccc2)C(=O)NCc2ccc(F)cc2)CC1	inactive
COc1cc(O)c(C(CC(=O)N2CCCC(C)C2)c2ccccc2OC)c(OC)c1 (configuration not stated)	inactive
COc1ccccc1C(CC(=O)N1C[C@H](C)C[C@H](C)C1)c1ccccc1 (some centres not stated)	32.3 µM (active)
CC(C)(C)c1ccc([S+](=O)([O-])Nc2ccccc2C(O)(C(F)(F)F)C(F)(F)F)cc1	11.5 µM (active)
CC(C)(C)c1ccc(S(=O)(=O)Nc2ccc(C(O)(C(F)(F)F)C(F)(F)F)cc2)cc1	18.2 µM (active)
